The source made the active and inactive calls.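 Rule for the calls, unless noted: active = inhibition above 20% together with a positive visual image hit; inconclusive = visual image hit but inhibition not above 20%; inactive = no visual image hit.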
Experiments:
[1] = inhibitors of TNFa-induced NFkB p65 translocation, primary screen, imaging, HUVEC, MLSMR starter and 10KST1 sets (AID 438); details: HUVEC TNFa-induced p65 nuclear translocation; cell count: measured here: nuclei count (cytotoxicity indicator), at 2.08 µM; inhibition: at 2 µM, stronger effect = higher value, 0% TNFa-plus-vehicle, 100% no-TNFa wells;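 note: compound added about 3h40 before a 20 min TNFalpha stimulation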;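 for inhibition: signal is the nuclear over cytoplasmic p65 intensity ratio per well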
[2] = inhibitors of mutant huntingtin aggregation, primary screen, imaging, exon1htt(103Q)mCFP cells, high-content imaging (AID 483;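 active = visual image review flags a hit and inhibition of aggregation exceeds 20%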;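 note: compound exposure lasted 3 days before fixation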;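 for nuclei count: percent of the per-plate median nuclei count of sample wells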); details: exon1htt(103Q)mCFP cell line, aggregate imaging, at 2 µM; inhibition of aggregation: stronger effect = higher value; nuclei count: measured here: cell count, toxicity
[3] = inhibitors of E-selectin induction by TNFa, primary screen, imaging, HUVEC, immunofluorescence, MLSMR starter and 10KST1 sets (AID 487;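 active = visually confirmed hit in the image check and inhibition above 20%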;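 for inhibition: signal is fraction of cell area covered by stained E-selectin grains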;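 for nuclei count: 100% = median nuclei count of all wells on the same plate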); details: HUVEC TNFalpha-induced E-selectin immunofluorescence imaging, at 2 µM; inhibition: stronger effect = higher value; nuclei count: measured here: cell number, toxicity
[4] = molecular target: Voltage-gated potassium channel subunit beta-2 (Rattus norvegicus) (UniProt P62483); test: KvBeta enzyme negative modulators, primary screen, biochemical, NADPH fluorescence (AID 622;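 active = fluorescence slope higher than the sample average by over 3 SD, cut at about -0.22 in these data, passing the limit was not always enough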;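 note: slope of raw intensity against log time taken from 70 to 1610 s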); details: recombinant KvBeta, 4-cyanobenzaldehyde reduction, at 10 µM, stronger effect = higher value
[5] = molecular target: Voltage-gated potassium channel subunit beta-2 (Rattus norvegicus) (UniProt P62483); test: KvBeta positive modulators, primary screen, biochemical, NADPH fluorescence (AID 623;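 active = NADPH fluorescence slope more negative than the mean of all samples by about 3 SD, 99.7% confidence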;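 note: fluorescence intensity change per second fitted from 20 to 320 s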); details: Recombinant KvBeta, NADPH fluorescence decrease slope, 10 min; at 10 µM; stronger effect = lower value
[6] = molecular target: Alpha-2C adrenergic receptor (Homo sapiens) (UniProt P18825); test: modulators of alpha2C/GIRK thallium flux, primary screen, cell-based, HEK293 alpha2C/GIRK1/2 (AID 624;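 active = fluorescence slope after compound addition differing from the mean of all screened samples at 99.7% confidence, in either direction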;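 note: slope of fluorescence ratio to pre-addition baseline per second over 15 to 24 s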); details: thallium flux BTC fluorescence, at 10 µM, actives lie on both sides
[7] = inhibitors of Sendai virus-induced IRF3 signaling, primary screen, TLR/RLR signaling modifier project, cell-based, Sendai virus stimulus, luciferase, 10K MLSCN set (AID 602276;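 active = inhibition at or above 50% at 10 µM; inactive = inhibition below 50%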;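 note: firefly luciferase from ISG56 promoter only with Renilla not read in this screen; 0% = Sendai virus plus DMSO and 100% = medium plus DMSO without virus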); details: HEK293 RL24 IRF3 luciferase reporter, at 10 µM, stronger effect = higher value
[8] = inhibitors of poly I:C-induced TLR3 signaling, primary screen, cell-based, poly I:C stimulus, luciferase, 10K MLSCN set (AID 602277;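 active = inhibition of the reporter signal at or above 50%; inactive = inhibition below 50%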); details: HEK293-TLR3 RL24 IRF3 luciferase reporter, at 10 µM, stronger effect = higher value

Chain of Alpha-2C adrenergic receptor (Homo sapiens) (P18825 whole entry, looked up): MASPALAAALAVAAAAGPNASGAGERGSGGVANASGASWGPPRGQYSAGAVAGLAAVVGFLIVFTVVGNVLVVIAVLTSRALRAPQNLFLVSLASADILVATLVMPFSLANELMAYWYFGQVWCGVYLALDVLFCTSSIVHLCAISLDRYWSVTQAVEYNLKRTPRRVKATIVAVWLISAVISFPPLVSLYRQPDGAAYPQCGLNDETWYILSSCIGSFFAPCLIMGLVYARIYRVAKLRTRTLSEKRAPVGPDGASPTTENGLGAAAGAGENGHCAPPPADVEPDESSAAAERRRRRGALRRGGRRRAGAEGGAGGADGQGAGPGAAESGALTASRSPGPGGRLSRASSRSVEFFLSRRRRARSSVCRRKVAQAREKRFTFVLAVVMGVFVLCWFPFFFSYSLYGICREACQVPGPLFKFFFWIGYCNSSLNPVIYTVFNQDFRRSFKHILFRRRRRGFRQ
Chain of Voltage-gated potassium channel subunit beta-2 (Rattus norvegicus) (P62483 whole entry, looked up): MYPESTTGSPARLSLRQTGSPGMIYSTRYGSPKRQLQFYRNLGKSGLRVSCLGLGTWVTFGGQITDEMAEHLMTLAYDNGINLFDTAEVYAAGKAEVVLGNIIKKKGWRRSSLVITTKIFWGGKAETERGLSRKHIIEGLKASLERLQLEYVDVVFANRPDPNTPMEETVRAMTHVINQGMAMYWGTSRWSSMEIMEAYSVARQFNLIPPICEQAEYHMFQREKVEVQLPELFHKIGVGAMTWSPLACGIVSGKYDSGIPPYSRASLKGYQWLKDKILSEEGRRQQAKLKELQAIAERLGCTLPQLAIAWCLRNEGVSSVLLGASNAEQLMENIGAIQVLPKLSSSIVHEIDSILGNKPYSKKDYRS

Row | Compound | cell count [1] | inhibition [1] | inhibition of aggregation [2] | nuclei count [2] [%] | inhibition [3] | nuclei count [3] [%] | fluorescence slope [4] | NADPH fluorescence slope [5] | slope [6] | inhibition [7] | inhibition [8]
1 | O=C(NCC(c1cccnc1)N1CCN(c2ccccc2)CC1)c1ccc2c(c1)OCO2 (centres undefined) | 362 | -1.8% (inactive) | 25.6% (inactive) | 87.1 | 29.6% (inactive) | 83.3 | -0.619 (inactive) | -1.3e-05 (inactive) | 0.00563 (inactive) | 8.91% (inactive) | 16.3% (inactive)
2 | CN(C)S(=O)(=O)c1ccc(Oc2ccc(S(=O)(=O)N(C)C)cc2)cc1 | 273 | -4.4% (inactive) | -0.5% (inactive) | 89.3 | 8.2% (inactive) | 80.6 | -0.42 (inactive) | 3.1e-05 (inactive) | 0.00921 (inactive) | -5.78% (inactive) | -20.3% (inactive)
3 | CC(=O)Nc1ccc(S(=O)(=O)NCc2cn3c(C)csc3n2)cc1 | 531 | -7.6% (inactive) | -8.4% (inactive) | 104 | -29.8% (inactive) | 84.3 | -0.588 (inactive) | -3.6e-05 (inactive) | 0.00529 (inactive) | 1.88% (inactive) | 8.5% (inactive)
4 | CCOC(=O)c1ccc2[nH]c(C)c(CN3CCN(C)CC3)c(=O)c2c1 | 332 | 6.1% (inactive) | 11.1% (inactive) | 89.7 | 20.8% (inactive) | 112 | -0.471 (inactive) | -4e-05 (inactive) | 0.00513 (inactive) | -4.42% (inactive) | 21.9% (inactive)
5 | O=C1c2ccccc2C(=O)N1CC(O)Cn1nnc2ccccc21 (centres undefined) | 480 | -22.3% (inactive) | -0.2% (inactive) | 116 | -47.9% (inactive) | 99.5 | -0.521 (inactive) | -4.1e-05 (inactive) | 0.00496 (inactive) | 3.12% (inactive) | 4.4% (inactive)
6 | COc1cccc(NC(=O)C2C3C=CC4(O3)C2C(=O)N(C(C)C)C4C(=O)NC2CCCCC2C)c1 (centres undefined) | 424 | 2.6% (inactive) | -8.5% (inactive) | 110 | -98.5% (inactive) | 114 | -0.525 (inactive) | 3.5e-06 (inactive) | 0.00614 (inactive) | 2.64% (inactive) | 7.71% (inactive)
7 | CC(C)C(NC(=O)c1ccco1)C(=O)NCC(c1ccco1)N1CCCCC1 (centres undefined) | 379 | -22% (inactive) | 6.7% (inactive) | 99 | 0% (inactive) | 97.7 | -0.588 (inactive) | -2.6e-05 (inactive) | 0.00507 (inactive) | 3.26% (inactive) | 14.7% (inactive)
8 | O=c1c2ccccc2nnn1CSc1nnc2sc3ccccc3n12 | 558 | -14.2% (inactive) | -28.8% (inactive) | 109 | -56% (inactive) | 111 | -0.521 (inactive) | -4.5e-05 (inactive) | 0.00436 (inactive) | 49% (inactive) | 42.1% (inactive)
9 | CCOC(=O)C(NC(=O)c1ccc(OC)cc1)(N1CCOCC1)C(F)(F)F (centres undefined) | 551 | -0.5% (inactive) | -14.5% (inactive) | 108 | 29.4% (inactive) | 88.9 | -0.59 (inactive) | -4.2e-05 (inactive) | 0.00726 (inactive) | -14.4% (inactive) | -22.3% (inactive)
10 | Cn1cccc1Cc1nnc(SCC(=O)Nc2ccc(F)cc2)n1-c1ccc(F)cc1 | 843 | 1.4% (inactive) | -2.2% (inactive) | 95.4 | -45.2% (inactive) | 116 | -0.592 (inactive) | -1.8e-05 (inactive) | 0.00531 (inactive) | 10.5% (inactive) | 27.7% (inactive)
11 | CC(=O)Nc1cc(N2C(=O)CCC2=O)ccc1Cl | 498 | 3.5% (inactive) | 12.7% (inactive) | 98.5 | 10.7% (inactive) | 110 | -0.509 (inactive) | 2.5e-05 (inactive) | 0.00539 (inactive) | 23% (inactive) | 20.8% (inactive)
12 | COCC(=O)N(Cc1cc2cc(OC)ccc2[nH]c1=O)c1ccccc1 | 412 | 4.3% (inactive) | 1.5% (inactive) | 106 | -47.1% (inactive) | 113 | -0.453 (inactive) | -5.4e-05 (inactive) | 0.00281 (inactive) | 5.46% (inactive) | 19% (inactive)
13 | COc1cc(C(=O)OCC(=O)N(C)Cc2ccccc2)cc(OC)c1OC | 405 | 5.1% (inactive) | -1.2% (inactive) | 110 | -264% (inactive) | 119 | -0.535 (inactive) | -0.00012 (inactive) | 0.00533 (inactive) | 15.1% (inactive) | 20.6% (inactive)
14 | CC(C)CC1NC2(C(=O)N(C)c3ccccc32)C2C(=O)N(C(C)C)C(=O)C12 (centres undefined) | 798 | -5.5% (inactive) | -49.8% (inactive) | 72.1 | 13.8% (inactive) | 103 | -0.482 (inactive) | 9.4e-06 (inactive) | 0.00636 (inactive) | -1.45% (inactive) | -17% (inactive)
